E coli Lon inh = inhibitors of E. coli Lon protease, primary screen, biochemical, fluorescence polarization. P0A9M0. purified E. coli Lon protease. inhibition, % at 7.94 µM. actives 0.42% (n = 360,000); in the data active means inhibition above about 13%, passing the limit was not always enough;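 further: 0% = enzyme with probe and DMSO and 100% = no enzyme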
BCLXL inh = inhibitors of human Bcl-xL, primary screen, biochemical, fluorescence polarization, HTS. Bcl-2-like protein 1 (Homo sapiens), Q07817. GST-Bcl-xL / FITC-Bim BH3 peptide fluorescence polarization. inhibition, % at 10.9 µM. actives 0.7% (n = 320,000). AID 2129, 2009;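 active means inhibition above the mean of all tested compounds plus 3 SD, cutoff set per campaign, cut at about 30% in these data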;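 further: 0% = DMSO wells and 100% = unlabeled Bim-BH3 peptide competitor; inhibitors lower millipolarization by displacing the labeled peptide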
GLD-1 TGE inh = GLD-1/TGE RNA complex disruptors, primary screen, biochemical, fluorescence polarization | actives 0.44% (n = 320,000) | purified GLD-1 + fluorescein TGE RNA | AID 2280, 2010 | Female germline-specific tumor suppressor gld-1 (Caenorhabditis elegans), Q17339 | inhibition, % at 5.96 µM;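 active means percent inhibition above a per-plate cutoff, the plate mean of test compounds plus 3 SD, cut at about 30% in these data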;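 further: 0% = DMSO wells with GLD-1 and probe and 100% = wells lacking GLD-1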
MCL1-BIM inh = inhibitors of MCL1 binding to BIM-BH3, primary screen, biochemical, fluorescence polarization. actives 0.68% (n = 320,000). GST-MCL1 / FITC-Bim-BH3 fluorescence polarization. inhibition, % at 10.9 µM. Induced myeloid leukemia cell differentiation protein Mcl-1 (Homo sapiens), Q07820;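 active means inhibition above the mean inhibition of all tested compounds plus 3 SD, set per campaign, cut at about 40% in these data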;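 further: 0% = DMSO wells and 100% = unlabeled Bim-BH3 peptide control; higher means more loss of mP so more displacement of Bim peptide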
Target sequence (Q07820 whole entry, looked up): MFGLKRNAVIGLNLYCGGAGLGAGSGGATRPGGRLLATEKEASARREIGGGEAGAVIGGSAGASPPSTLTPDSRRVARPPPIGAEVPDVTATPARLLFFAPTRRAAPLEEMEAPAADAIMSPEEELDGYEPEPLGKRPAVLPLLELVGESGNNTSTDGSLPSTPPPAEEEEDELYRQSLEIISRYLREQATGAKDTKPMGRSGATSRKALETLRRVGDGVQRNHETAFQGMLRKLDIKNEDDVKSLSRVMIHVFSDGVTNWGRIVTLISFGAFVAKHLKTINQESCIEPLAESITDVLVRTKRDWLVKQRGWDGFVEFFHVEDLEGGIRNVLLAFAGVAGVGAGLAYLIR
MEX-5 binding = MEX-5 zinc finger RNA-binding disruptors – biochemical, C. elegans, fluorescence polarization, MLPCN library, primary screen | activity score (negative = inhibition of binding), % at 10 µM | Zinc finger protein mex-5 (Caenorhabditis elegans), Q9XUB2 | actives 0.38% (n = 300,000) | AID 1832, 2009 | MEX-5/FITC-TCR2 RNA binding; hits give low values;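 active means inhibition past about -25% in most replicates, and total fluorescence under double the plate's negative control median, limit read from the data; inconclusive means replicates evenly split on the limit, or fluorescence at least double controls; inactive means too little inhibition in most replicates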;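 further: 0% = DMSO and -100% = 5 µM competing unlabeled TCR2 RNA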
Active calls of the source: *; i = inactive; ? = inconclusive; nt = no result shown. Only some compounds are listed: those with a hit (about 1.4% of all), similar ones and a draw of the others.

SMILES | E coli Lon inh | BCLXL inh | GLD-1 TGE inh | MCL1-BIM inh | MEX-5 binding
Cc1ccc(S(=O)(=O)/C(C#N)=C/c2c(N3CCN(C)CC3)nc3c(C)cccn3c2=O)cc1 | -2.0 | 39.7* | 6.1 | 29.0 | 0.2
O=C(NCc1ccco1)c1cccc2c1C(=O)c1ccc(N3CCC(Cc4ccccc4)CC3)cc1S2(=O)=O | -149.4 | nt | 91.3* | nt | nt
CCNC(=S)NC(=NCc1cccnc1)Nc1nc(C)cc(C)n1 | -6.7 | 37.7* | 12.9 | 46.0* | 11.4
Cc1cccc(CN2C(=O)N/C(=C/c3ccc(C)s3)C2=O)c1 | -74.8 | -56.3 | -81.2 | -74.5 | -28.9*
Cc1nc2ccc(S(=O)(=O)NCC(=O)NCCN3CCCCCC3)cc2s1 | -0.3 | 41.0* | -6.9 | 42.4* | 0.0
Cc1cccc[n+]1C1C(c2ccc([N+](=O)[O-])cc2)C(C#N)=C(C(=C=[N-])C#N)NC1(O)C1CC1 (configuration not stated) | -3.8 | 31.3* | 19.2 | 25.0 | -6.3
CNC(=O)NNC(=O)c1csc(Cc2c(Cl)sc3ccc(Cl)cc23)n1 | -1.5 | 0.0 | 6.7 | 5.1 | 1.6
CCNC(=O)c1c(N)sc2c1CCCCC2 | nt | 38.7* | 23.8 | 38.5 | -7.2
COc1ccc(C(=O)Nc2nc(-c3ccc([N+](=O)[O-])cc3)c(-c3ccccc3)s2)cc1 | -3.0 | -1.2 | -0.1 | 4.0 | -161.7*
CCOC(=O)C1CCN(C(=O)COC(=O)CSc2ccc(C(N)=O)cc2[N+](=O)[O-])CC1 | 2.8 | 3.3 | 1.7 | 1.4 | 0.1
Cc1ccccc1NC(=O)NCCCN1CCCC1 | 0.1 | -5.2 | 8.8 | -3.0 | -0.8
O=C(N/N=C\c1cc([N+](=O)[O-])ccc1N1CCCC1)c1ccccn1 | 3.6 | 1.2 | -6.9 | 0.9 | -27.4*
Nc1nonc1NC(=O)NN=C1CCCCC1 | 8.4 | 3.8 | 5.1 | 0.9 | -2.0
CCOC(=O)C(Cc1ccc(O)cc1)NC(=O)CNC(=O)C(CC(C)C)NC(=O)OC(C)(C)C (configuration not stated) | 1.1 | 2.6 | 6.7 | 5.8 | -0.1
O=C(c1ccco1)N1CCN(c2ncnc3c(-c4ccc(Cl)cc4)nsc23)CC1 | -6.6 | 6.2 | 4.3 | 8.8 | -29.2*
CCC/C=N/NC(=O)C1COc2ccccc2O1 (configuration not stated) | 5.9 | 97.6* | 8.8 | 2.4 | 2.7
CCCN(CCC)Cc1cc(=O)oc2cc(C)cc(C)c12 | -6.5 | nt | nt | nt | nt
Cc1ccc(-c2csc3ncnc(N4CCN(C(=O)c5ccco5)CC4)c23)cc1 | -14.6 | -5.8 | -0.8 | -12.2 | nt
Cn1cc(/C=C2\SC(=S)N(NC(=O)c3ccccc3Cl)C2=O)c2ccccc21 | i | 35.4* | -171.2 | 17.2 | nt
Cc1cccc(C)c1NC(=O)NN=C1CCCCC1 | 1.2 | 1.5 | -5.5 | -2.2 | -28.5*
N#Cc1c(N)nc2c3c(sc(=N)c2c1N)NC(=O)CC3c1ccccc1 (configuration not stated) | -18.0 | 47.1* | 0.1 | 42.2* | -3.4
CCOc1ccc(S(=O)(=O)Nc2ccc3c(c2)OCO3)cc1 | -3.9 | 1.6 | 8.2 | 4.0 | -1.1
Cc1c(NC(=S)SCc2ccccc2)c(=O)n(-c2ccccc2)n1C | 9.8 | 9.2 | 2.5 | 14.3 | -2.6
COc1ccccc1C(=O)Nc1nnc(-c2ccccc2)s1 | 1.9 | 46.6* | 10.4 | -0.8 | 1.9
Cc1cc[n+](-c2[nH]c(=O)sc2/C=N/N=C(\[O-])c2ccncc2)cc1 | 12.5 | 38.1* | 19.8 | 49.3* | -23.2
CCCCOCCCNC(=O)C[C@@H]1C[C@@]2(C(=O)OCC)CCC=C2N(Cc2ccc(Cl)cc2Cl)C1=O | 0.7 | nt | nt | nt | nt
